Tests used:
Assay in all cases: DAPPL (digital affinity profiling via proximity ligation, sequencing); 10 mM Tris-HCl pH 7.5, 50 mM NaCl, 1 mM DTT, 4% glycerol, room temperature, 30 min; GST-TFs on glutathione beads, 16-mer random dsDNA library, 0.1% formaldehyde crosslink after washing; high values mean tight binding
FEV = biological target: T1, FEV (Homo sapiens, UniProt Q99581 1-238); conditions: protein: recombinant; tags: N-terminal GST; dsDNA, one strand shown
T1 sequence: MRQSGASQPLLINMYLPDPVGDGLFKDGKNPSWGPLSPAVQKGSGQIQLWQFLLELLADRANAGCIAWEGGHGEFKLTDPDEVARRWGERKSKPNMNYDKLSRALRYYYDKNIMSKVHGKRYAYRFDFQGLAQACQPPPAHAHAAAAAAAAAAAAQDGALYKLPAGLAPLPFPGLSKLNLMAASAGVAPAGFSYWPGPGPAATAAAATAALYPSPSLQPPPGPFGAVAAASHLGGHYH
Summary of the method: (§1)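 Human transcription factors fused to GST were expressed in yeast, captured on glutathione beads, given DNA barcodes and pooled with a GST-only negative control. Pools were incubated with 200 nmole of a 16-mer random double-stranded DNA library in Tris/NaCl/DTT/glycerol buffer at room temperature for 30 min. They were then washed, crosslinked with 0.1% formaldehyde, proximity-ligated (BsaI/T4 ligase, 1 h, 37 °C), PCR-amplified and sequenced on an Illumina NextSeq500. Binding signal is each 6-mer's read frequency for a factor divided by its frequency for the GST control.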

ETV5 = ETV5 (Homo sapiens, UniProt P41161 1-510); conditions: protein: recombinant; tags: N-terminal GST; dsDNA, one strand shown
Summary of the method: as §1

HSF1 = HSF1 (Homo sapiens, UniProt Q00613 1-529); conditions: protein: recombinant; tags: N-terminal GST; chain copies: 3; dsDNA, one strand shown
Summary of the method: as §1

SPIC = biological target: T2, SPIC (Homo sapiens, UniProt Q8N5J4 1-248); conditions: protein: recombinant; tags: N-terminal GST; dsDNA, one strand shown
T2 sequence: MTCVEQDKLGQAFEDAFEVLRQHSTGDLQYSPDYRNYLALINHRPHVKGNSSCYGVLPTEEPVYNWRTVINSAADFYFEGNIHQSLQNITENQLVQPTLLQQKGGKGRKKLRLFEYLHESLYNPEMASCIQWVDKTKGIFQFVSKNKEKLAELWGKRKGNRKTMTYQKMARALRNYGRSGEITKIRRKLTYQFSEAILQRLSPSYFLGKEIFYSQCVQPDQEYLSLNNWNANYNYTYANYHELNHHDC
Summary of the method: as §1

ELF4 = ELF4 (Homo sapiens, UniProt Q99607 1-663); conditions: protein: recombinant; tags: N-terminal GST; dsDNA, one strand shown
Summary of the method: as §1

ELK4 = biological target: T3, ELK4 (Homo sapiens, UniProt P28324-2 1-405); conditions: protein: recombinant; tags: N-terminal GST; dsDNA, one strand shown
T3 sequence: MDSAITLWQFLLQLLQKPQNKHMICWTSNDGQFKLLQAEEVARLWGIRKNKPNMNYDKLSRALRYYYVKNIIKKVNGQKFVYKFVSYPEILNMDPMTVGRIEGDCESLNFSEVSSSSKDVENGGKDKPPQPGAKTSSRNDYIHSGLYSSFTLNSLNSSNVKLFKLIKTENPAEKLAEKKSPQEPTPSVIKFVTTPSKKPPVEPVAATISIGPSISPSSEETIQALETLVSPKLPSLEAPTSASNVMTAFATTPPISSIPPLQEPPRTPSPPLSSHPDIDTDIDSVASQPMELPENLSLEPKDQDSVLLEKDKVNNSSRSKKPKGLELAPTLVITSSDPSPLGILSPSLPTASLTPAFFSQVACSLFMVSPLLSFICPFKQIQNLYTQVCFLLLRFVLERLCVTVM
Summary of the method: as §1

ETV2 = biological target: T4, ETV2 (Homo sapiens, UniProt O00321 1-342); conditions: protein: recombinant; tags: N-terminal GST; dsDNA, one strand shown
T4 sequence: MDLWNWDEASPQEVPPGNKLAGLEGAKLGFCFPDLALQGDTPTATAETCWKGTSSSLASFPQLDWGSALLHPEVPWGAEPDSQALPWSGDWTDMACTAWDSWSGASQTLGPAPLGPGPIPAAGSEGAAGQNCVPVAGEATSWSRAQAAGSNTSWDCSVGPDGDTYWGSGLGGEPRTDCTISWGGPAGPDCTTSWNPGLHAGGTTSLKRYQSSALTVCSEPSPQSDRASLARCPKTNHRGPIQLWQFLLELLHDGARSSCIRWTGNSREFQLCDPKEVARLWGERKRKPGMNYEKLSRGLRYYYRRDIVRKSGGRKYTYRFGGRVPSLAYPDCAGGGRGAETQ
Summary of the method: as §1

ELF3 = biological target: T5, ELF3 (Homo sapiens, UniProt P78545 1-371); conditions: protein: recombinant; tags: N-terminal GST; dsDNA, one strand shown
T5 sequence: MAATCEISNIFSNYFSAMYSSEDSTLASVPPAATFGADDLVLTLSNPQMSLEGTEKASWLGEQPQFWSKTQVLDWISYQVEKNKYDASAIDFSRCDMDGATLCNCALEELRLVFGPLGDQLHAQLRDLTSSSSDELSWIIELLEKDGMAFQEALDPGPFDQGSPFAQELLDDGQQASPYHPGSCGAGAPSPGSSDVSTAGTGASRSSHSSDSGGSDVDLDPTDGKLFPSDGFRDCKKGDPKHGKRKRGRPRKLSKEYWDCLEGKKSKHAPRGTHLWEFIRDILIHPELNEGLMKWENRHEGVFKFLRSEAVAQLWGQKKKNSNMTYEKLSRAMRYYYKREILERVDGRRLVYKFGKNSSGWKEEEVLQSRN
Summary of the method: as §1

CRX = CRX (Homo sapiens, UniProt O43186 1-299); conditions: protein: recombinant; tags: N-terminal GST; dsDNA, one strand shown
Summary of the method: as §1

ETV1 = ETV1 (Homo sapiens, UniProt P50549 1-477); conditions: protein: recombinant; tags: N-terminal GST; dsDNA, one strand shown
Summary of the method: as §1

Chain of ETV5 (P41161 whole entry): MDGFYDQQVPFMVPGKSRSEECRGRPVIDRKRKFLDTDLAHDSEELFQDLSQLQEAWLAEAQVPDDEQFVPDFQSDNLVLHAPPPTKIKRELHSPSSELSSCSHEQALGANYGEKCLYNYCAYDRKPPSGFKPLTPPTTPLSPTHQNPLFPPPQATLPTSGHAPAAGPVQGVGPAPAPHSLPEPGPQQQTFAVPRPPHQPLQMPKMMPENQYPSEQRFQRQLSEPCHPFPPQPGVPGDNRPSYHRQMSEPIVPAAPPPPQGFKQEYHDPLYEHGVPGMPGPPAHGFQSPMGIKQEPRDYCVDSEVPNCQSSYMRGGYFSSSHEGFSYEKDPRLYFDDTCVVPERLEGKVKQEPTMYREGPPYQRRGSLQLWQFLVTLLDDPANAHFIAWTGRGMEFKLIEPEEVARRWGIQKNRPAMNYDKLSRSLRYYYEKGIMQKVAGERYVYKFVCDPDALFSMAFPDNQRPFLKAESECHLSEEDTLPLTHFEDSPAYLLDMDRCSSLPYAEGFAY
Chain of CRX (O43186 whole entry): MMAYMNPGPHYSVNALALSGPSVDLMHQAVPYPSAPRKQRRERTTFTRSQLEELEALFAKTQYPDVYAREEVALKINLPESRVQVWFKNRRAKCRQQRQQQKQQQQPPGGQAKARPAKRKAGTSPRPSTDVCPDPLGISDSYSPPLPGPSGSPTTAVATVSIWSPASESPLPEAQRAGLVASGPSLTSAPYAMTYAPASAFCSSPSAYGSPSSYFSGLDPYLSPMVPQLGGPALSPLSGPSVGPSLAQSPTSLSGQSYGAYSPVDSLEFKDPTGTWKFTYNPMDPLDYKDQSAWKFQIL
Chain of ETV1 (P50549 whole entry): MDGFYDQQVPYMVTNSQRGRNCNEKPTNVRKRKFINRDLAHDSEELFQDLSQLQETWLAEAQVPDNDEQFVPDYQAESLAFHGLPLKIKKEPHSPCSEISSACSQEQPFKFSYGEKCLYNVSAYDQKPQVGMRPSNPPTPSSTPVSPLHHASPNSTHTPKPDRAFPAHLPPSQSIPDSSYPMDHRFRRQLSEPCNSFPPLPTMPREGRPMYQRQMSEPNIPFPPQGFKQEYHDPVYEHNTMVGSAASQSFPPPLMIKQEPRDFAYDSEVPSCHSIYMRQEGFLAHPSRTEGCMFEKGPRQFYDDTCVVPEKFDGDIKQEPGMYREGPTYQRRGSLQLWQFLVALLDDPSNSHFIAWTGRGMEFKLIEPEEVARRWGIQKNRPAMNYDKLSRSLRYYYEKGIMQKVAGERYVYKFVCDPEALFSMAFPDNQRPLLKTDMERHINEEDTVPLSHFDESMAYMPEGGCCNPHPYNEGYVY
Chain of ELF4 (Q99607 whole entry): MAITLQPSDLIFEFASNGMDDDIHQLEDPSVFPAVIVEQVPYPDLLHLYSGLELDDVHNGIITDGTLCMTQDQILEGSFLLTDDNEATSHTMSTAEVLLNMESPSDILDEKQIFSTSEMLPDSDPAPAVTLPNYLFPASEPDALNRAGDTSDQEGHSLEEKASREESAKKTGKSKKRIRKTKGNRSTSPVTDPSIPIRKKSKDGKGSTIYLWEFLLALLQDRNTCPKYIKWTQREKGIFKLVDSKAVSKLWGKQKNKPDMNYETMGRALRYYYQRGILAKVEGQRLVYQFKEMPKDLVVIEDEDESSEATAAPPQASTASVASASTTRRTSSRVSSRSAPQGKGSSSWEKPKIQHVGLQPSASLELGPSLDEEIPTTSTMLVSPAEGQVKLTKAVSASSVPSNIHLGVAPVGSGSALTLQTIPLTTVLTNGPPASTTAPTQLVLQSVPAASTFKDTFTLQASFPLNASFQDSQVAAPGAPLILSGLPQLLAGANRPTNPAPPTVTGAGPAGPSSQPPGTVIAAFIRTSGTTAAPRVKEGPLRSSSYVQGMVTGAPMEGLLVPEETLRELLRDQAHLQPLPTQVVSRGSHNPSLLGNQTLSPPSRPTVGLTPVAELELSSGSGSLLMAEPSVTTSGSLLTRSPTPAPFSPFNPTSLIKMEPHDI
Chain of HSF1 (Q00613 whole entry): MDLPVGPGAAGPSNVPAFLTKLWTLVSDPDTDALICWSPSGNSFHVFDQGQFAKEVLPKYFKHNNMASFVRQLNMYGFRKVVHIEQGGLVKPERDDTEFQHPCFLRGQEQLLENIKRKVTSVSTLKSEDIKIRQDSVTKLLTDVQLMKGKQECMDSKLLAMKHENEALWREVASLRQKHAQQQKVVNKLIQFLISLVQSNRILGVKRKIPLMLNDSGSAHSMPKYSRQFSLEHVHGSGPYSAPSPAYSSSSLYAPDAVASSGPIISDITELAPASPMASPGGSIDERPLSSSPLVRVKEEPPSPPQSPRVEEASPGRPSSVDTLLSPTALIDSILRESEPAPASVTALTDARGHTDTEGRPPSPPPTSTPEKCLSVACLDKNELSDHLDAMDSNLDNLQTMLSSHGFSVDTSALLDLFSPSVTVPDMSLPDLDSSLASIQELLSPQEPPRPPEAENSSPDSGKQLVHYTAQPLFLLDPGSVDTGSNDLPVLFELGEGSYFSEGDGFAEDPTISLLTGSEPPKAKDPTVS

## ATTGAT
FEV
  binding signal: 1.25 fold enrichment (6-mer frequency, TF over GST control)
ETV5
  binding signal: 1.2 fold enrichment (6-mer frequency, TF over GST control)
HSF1
  binding signal: 1.37 fold enrichment (6-mer frequency, TF over GST control)
SPIC
  binding signal: 1.42 fold enrichment (6-mer frequency, TF over GST control)
ELF4
  binding signal: 1.32 fold enrichment (6-mer frequency, TF over GST control)
ELK4
  binding signal: 1.38 fold enrichment (6-mer frequency, TF over GST control)
ETV2
  binding signal: 1.3 fold enrichment (6-mer frequency, TF over GST control)
ELF3
  binding signal: 1.22 fold enrichment (6-mer frequency, TF over GST control)
CRX
  binding signal: 1.46 fold enrichment (6-mer frequency, TF over GST control)
ETV1
  binding signal: 1.39 fold enrichment (6-mer frequency, TF over GST control)

From paper PMC7862700, “An all-to-all approach to the identification of sequence-specific readers for epigenetic DNA modifications on cytosine”
